Experimental findings from PubChem BioAssay AID504692 (The Scripps Research Institute Molecular Screening Center, 2011) are described below.

SMILES strings stand for the structures. The whole screen tested about 340,000 compounds, of which about 2,000 (0.59%) were called active. Rule as the data show it: active = activation mostly above about 9.5% (no sharp cut-off); inactive = mostly below about 7.6%. The full list was thinned out, with actives kept by preference.

The target of this experiment is 5-hydroxytryptamine receptor 5A (Homo sapiens) (UniProt P47898). As to the kind of experiment: HTR5A agonists in luminescence cell assay, primary screen, counter-screen for OPRM1-OPRD1 heterodimer agonist project, full-deck HTS (AID 504692).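 Also: 0% = cells with vehicle only and 100% = reference agonist.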 The conditions noted are these: cell-based, at 9.3 µM, hits give high values. A general note: The purpose of a counterscreen is to sort out artefacts and off-target activity.
5-hydroxytryptamine receptor 5A (Homo sapiens), sequence (P47898 whole entry, looked up): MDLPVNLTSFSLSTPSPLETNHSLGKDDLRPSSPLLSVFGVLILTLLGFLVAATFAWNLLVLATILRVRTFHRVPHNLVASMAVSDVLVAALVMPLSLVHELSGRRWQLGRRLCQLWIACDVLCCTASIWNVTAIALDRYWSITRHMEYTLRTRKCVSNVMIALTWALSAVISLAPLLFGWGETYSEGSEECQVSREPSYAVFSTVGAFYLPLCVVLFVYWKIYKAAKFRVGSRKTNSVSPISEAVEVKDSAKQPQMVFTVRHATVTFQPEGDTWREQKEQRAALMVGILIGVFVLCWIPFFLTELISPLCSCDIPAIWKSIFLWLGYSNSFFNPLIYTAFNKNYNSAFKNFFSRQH
As to `O=C(CCCCCn1c(=O)[nH]c2ccccc2c1=O)NCCc1c[nH]c2ccccc12`, the activation is 12.7% (active).

On to `O=C(COc1ccccc1)N1CCN=C1SCc1cccc(F)c1`, for which the activation was 8.07% (inactive).

As to `CC1Cc2ccccc2N1S(=O)(=O)c1cccc(C(=O)NCC(c2ccco2)N2CCCC2)c1` (stereo not given), the activation was 2.58% (inactive).

`Cc1ccccc1NC(=O)CSc1ccc2nnc(-c3ccccn3)n2n1`: the activation is -2.77% (inactive).

Consider `CC[C@]12c3[nH]c4cc(CCC(=O)N(C)C)ccc4c3CCN1C(=O)[C@@H](CC(=O)NCCCN(C)C)C[C@@H]2C(=O)N1CCN(C(=O)c2ccco2)CC1`, for which the activation is 4.2% (active).

Take `CCOc1cc2c(Cl)ncnc2c(OCC)c1OCC`: the activation is 2% (inactive).

On to `CCSc1nnc(-c2cc3c(s2)-c2ccccc2CC3)o1`, for which the activation was -1.94% (inactive).

For `O=C(CCl)NNc1cccc(Cl)n1`, the activation is -8.59% (inactive).

For `C#CCOCCOCCOCCNc1nc(N2CCN(C(=O)Cn3cc(CCO)nn3)CC2)nc(N2CCN(C(=O)Cn3cc(CCCN=C(N)N)nn3)CC2)n1`, the activation is -2.92% (inactive).

Regarding `CNC(=S)NNC(=O)c1sccc1OCc1ccccc1`, the activation was 6.65% (inactive).

Take `CCC(C)C(N=C1NS(=O)(=O)c2ccccc21)C(=O)N1CCC(C)CC1` (stereo not given): the activation is -4.84% (inactive).

As to `Cc1ccc(/C([O-])=C(/C(=S)NCc2ccco2)[n+]2ccccc2)cc1[N+](=O)[O-]`, the activation was 0.24% (inactive).

Take `Cc1ccc(-c2csc(SCC(=O)Nc3cc(C)on3)n2)cc1`: the activation is 14.7% (active).

For `CCc1cc2c(NC(Cc3ccccc3)C(=O)O)ncnc2s1` (stereo not given), the activation is -3.53% (inactive).

For `CN(c1ccccc1)S(=O)(=O)c1cc(C(=O)OCC(=O)N2CCN(C(=O)c3ccco3)CC2)ccc1Cl`, the activation was 3.06% (inactive).

Regarding `COc1ccc(C(C#N)Nc2ccc(C)cc2)cc1` (stereo not given), the activation was 2.71% (inactive).

For `Cc1noc(C)c1S(=O)(=O)N(CC(=O)NCc1ccc(Cl)cc1)c1ccc2c(c1)OCO2`, the activation was 1.78% (inactive).

As for `CC(=O)c1c(C)[nH]c(C(=O)OCC(=O)NCCC(C)C)c1C`, the activation was -1.47% (inactive).

Take `CCCCCOC(=O)c1ccc(N2C(=O)C3C4C=CC(C4)C3C2=O)cc1` (stereo not given): the activation is -1.59% (inactive).

Take `Cc1cccc(CCNS(=O)(=O)c2ccc3c(c2)NC(=O)CO3)c1`: the activation was -0.45% (inactive).

Take `CC1CCN(S(=O)(=O)c2ccc3c(c2)n(C)c(=O)n3C)CC1`: the activation was 4.68% (inactive).

On to `Cc1c(OC(C)C(=O)NCC2CCC(C(=O)O)CC2)ccc2c1oc(=O)c1ccccc12` (stereo not given), for which the activation is 1% (inactive).

For `Cc1c(Cl)c([N+](=O)[O-])nn1Cc1ccc(C(=O)N/N=C\c2cc(Cl)ccc2O)o1`, the activation was 13% (active).

For `CCc1cc2c(NC3CCCC3)ncnc2s1`, the activation was 0.57% (inactive).

For the molecule `NC(N)=NCCCc1cn(CC(=O)N2CCNCC2)nn1`, the activation was 12.4% (active).
